Sampled rows, rich in hits. Any-hit rate of the full collection: about 3.7%.
GPR32 ag: qHTS for Agonists of Human Resolvin D1 Receptor DRV1; 2.5% of 48,000 active; AID 1346428, 2018; Probable G-protein coupled receptor 32 (Homo sapiens), O75388; CHO-K1 GPR32 beta-arrestin PathHunter luminescence, 90 min; zero percent set by DMSO-only wells; activation, % at 76.9 µM;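 active means activation of at least 60% and not above a set upper limit, about 1 call in 100 departs from these limits; inconclusive means activation of 40% to 60%, or above that upper limit; inactive means activation under 40%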; further: 0% is about no effect
Target sequence (O75388 whole entry, looked up): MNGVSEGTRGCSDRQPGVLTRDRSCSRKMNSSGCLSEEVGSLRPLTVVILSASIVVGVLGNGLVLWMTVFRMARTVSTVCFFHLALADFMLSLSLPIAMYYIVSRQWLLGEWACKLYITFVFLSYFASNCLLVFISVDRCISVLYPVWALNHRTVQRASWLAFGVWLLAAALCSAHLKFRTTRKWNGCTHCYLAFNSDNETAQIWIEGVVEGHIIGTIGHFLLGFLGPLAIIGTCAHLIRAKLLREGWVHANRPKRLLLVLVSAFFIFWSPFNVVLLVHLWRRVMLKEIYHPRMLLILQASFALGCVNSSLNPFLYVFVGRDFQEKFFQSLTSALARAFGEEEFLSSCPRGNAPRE
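Engineered CHO-K1 line co-expressing GPR32-ProLink and EA-beta-arrestin. Compound treatment lasted 90 min at 37 °C. Luminescence was recorded after 1 h with substrate at ambient temperature, relative to DMSO basal wells.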
HTT-AS promoter: Primary qHTS for Identification of Small Molecule Activators of Huntingtin-Antisense Promoter Activity | HEK293 HTT-AS promoter firefly luciferase reporter, 24 h; response scale: percent change from vehicle, -100% = no light | Potency, µM (top dose mostly 57.5 µM), without a hit: at the top dose activity change, positive = activation, actives largely listed as activators | 0.24% of 48,000 active | AID 1508624, 2021; further: potency means the concentration at half of the fitted maximal effect; nearly all actives have a fitted effect of over 55% in size
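Firefly luciferase signal from promoter-reporter HEK293 cells was scaled between vehicle (0%) and zero RLU (-100%). Compounds were tested at final concentrations of up to 57.5 uM over 24 h at 37 degrees C. PTC124 at 50 uM final served as control inhibitor.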
HTT prom inh: Primary qHTS for Identification of Small Molecule Inhibitors of Huntingtin Promoter Activity | Potency, µM (titrated, usually from 57.5 µM), without a hit: at the highest dose activity change, negative = inhibition, actives largely listed as inhibitors | 0.93% of 48,000 active | HEK293 HTT promoter firefly luciferase reporter, 24 h; further: potency means the concentration at half of the fitted maximal effect; nearly all actives have a fitted effect of over 50% in size
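Luminescence was read after Dual-Glo reagent and a 10 min room-temperature incubation. Values were normalized to vehicle (0% activity) and zero RLU (-100% activity). Reporter HEK293 cells had been exposed to compounds (up to 57.5 uM final) for 24 h.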
Starred values were filed as active, the others as inactive; ? = inconclusive; nt = no result shown; [ ] = dose if it differs, or a comment. Unless noted, the call rests on the fitted dose curve; in most records, active means well fitted curve in the direction sought with a large enough effect; inconclusive means small, poorly fitted or top-dose-only effect, or another doubt; inactive means no such curve, though single readings can be large; an effect the other way counts as inactive or inconclusive.

SMILES	GPR32 ag	HTT-AS promoter	HTT prom inh
Cc1cccc(N2CCN(C(=O)C3CCN(C(=O)c4cc5sccc5n4C)CC3)CC2C)c1 (configuration not stated)	38	-55%	22µM*
c1ccc(-c2cc3ncc4c(n3n2)-c2ccccc2OC4)cc1	-6	1.6µM*	67%
N#Cc1ccc(NC(=O)Nc2ccccc2Br)c2n[nH]nc12	nt	0%	14%
CN(C)CCN(Cc1ccsc1)c1ccccn1	13	-4%	2%
COc1ccc(CCCc2nnc(SCC(=O)Nc3ccc(OC)cc3)o2)cc1	-17	-12%	-9%
COc1ccc(-c2cc(C(F)(F)F)nc(SCC(=O)NC(C)c3ccccc3)n2)cc1 (configuration not stated)	106*	-17%	-18%
CNC(=O)c1c(I)c(NC(=O)CCCCC(=O)Nc2c(I)c(C(=O)O)c(I)c(C(=O)NC)c2I)c(I)c(C(=O)O)c1I	5	-59%	-21%
O=C(COc1ccc(Cl)cc1)Nc1sc2c(c1C(=O)Nc1cccc(Cl)c1)CCCC2	-1	-10%	-4%
Cc1onc(-c2c(Cl)cccc2Cl)c1C(=O)Cl	9	-5%	9%
Cc1ccc(C(=O)Nc2ccc(S(=O)(=O)N(Cc3ccccc3)c3ccccc3)cc2)cc1	-12	-35%	?
Cc1cccc(NC(=O)C(=O)NCCc2csc(-c3ccc(F)cc3)n2)c1C	16	-11%	-28%
CC(C)(C)C(=O)OCc1cc(=O)n2nc(C3CCCCC3)sc2n1	79*	?	10%
COc1ccc(-c2nc3scc(CCNC(=O)c4cccc(Br)c4)n3n2)cc1	71*	-12%	-18%[11.5 µM]
CCN(CC)CCOc1ccc(Cc2ccccc2)cc1	7	5%	-3%
CCOc1ccc(NC(=O)C2CCN(c3nnc(-n4c(C)ccc4C)s3)CC2)cc1	-11	-5%	-21%
Cc1cccc(OCC(=O)Nc2ccc3nc(Nc4cccc(C(F)(F)F)c4)cc(C)c3c2)c1	76*	-43%	-34%
COc1ccc(N2CCN(C(=O)c3oc4ccccc4c3NC(=O)c3ccccc3OC)CC2)cc1	-5	-13%	?
Cc1cccc(C(=O)NNc2ncnc3c2cnn3-c2ccc(C)cc2C)c1	113*	8%	-9%
CC(=O)ON=C1C(c2c(O)[nH]c3cc(Br)ccc23)=Nc2ccccc21	nt	?	19%
COc1ccc(NCc2cccn2-c2nnc(N3CCCCCC3)s2)cc1	14	-66%	?
Cc1ccc(CCNS(=O)(=O)c2c(C)nc3sc(C)c(C)n3c2=O)cc1	3	-6%	-2%
CC1CCN(S(=O)(=O)c2ccc3c(c2)CCN3C(=O)Nc2ccccc2Br)CC1	-22	-1%	3%
CCN(c1ccccc1)S(=O)(=O)c1ccc2[nH]cc(C(=O)NCc3ccc(C)cc3)c(=O)c2c1	63*	1%	0%
CCn1c(=O)cc(OCC(=O)N2CCN(c3ccccc3OC)CC2)c2ccccc21	26	-4%	-2%
Cc1cc(-c2ncc(CC(=O)Nc3ccc(-c4cnccn4)cn3)cc2C)ccn1	nt	-23%	-21%
SMILES	GPR32 ag	HTT-AS promoter	HTT prom inh
COc1ccc(CCNC(=O)CCc2c(C)c3cc4c(C)c(C)oc4cc3oc2=O)cc1OC	41	-6%	6%
O=C(O)c1ccc(O)c2ncc(N3CCOCC3)cc12	nt	-3%	-14%
COc1cc(NS(=O)(=O)c2ccc3[nH]c4c(c3c2)CCCCCC4)cc(OC)c1	102*	-28%	?
COc1ccc(CNC(=O)C2CCCN(c3nnc(C)c4c(C)n(-c5ccc(C)cc5)nc34)C2)cc1 (configuration not stated)	-1	-18%	1%
Cc1cccc(NC(=O)c2c(NC(=O)C(F)(F)F)sc3c2CCCCC3)c1	45	-92%	2µM*
Nc1ccc(C(=O)c2cc3c(ccc4ccccc43)[nH]2)cc1	nt	-26%	-17%
CC(C)(C)C1CCc2nc(NC(=O)c3cccc(Cl)c3)sc2C1 (configuration not stated)	-10	-76%	0.35µM*
O=C(Nc1ccc(Oc2ccccc2)cc1)c1ccc(F)c(S(=O)(=O)N2CCN(c3ccccc3F)CC2)c1	-5	-44%	2µM*
Cc1ccc(S(=O)(=O)Cc2nc(-c3ccc(C(=O)NCc4ccccc4C)cc3)oc2C)cc1	-2	-25%	?
O=C(C1CC1)N1CCN(c2nc3c(Cl)cccc3s2)CC1	-9	24%	-8%

High-throughput results from PubChem BioAssay.
